The values below come from PubChem BioAssay (NCATS).

Molecules are shown by their SMILES. A number with no mark means an inactive call. The rule behind the calls is not given here.
Potency is the fitted concentration of half-maximal effect.

In the test the test system is HIV-1 nucleocapsid protein NCp7 (binding to TG oligonucleotide). The test can be described thus: HIV Nucleocapsid (AID 346).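 Note: potency is for inhibitors that block NC binding and lower polarization.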 As to conditions: HIV-1 NC / fluorescein-TGTGTGTG probe, fluorescence polarization. On the procedure: NCGC Assay Overview: HIV-1 nucleocapsid protein (HIV-1 NC) is a small (6.5 kDa) basic zinc-finger protein which participates in packaging of viral genomic RNA. The spacing and metal-chelating residues (3 Cys, 1 His) of the Cys-X2-Cys-X4-His-X4-Cys Zn fingers are conserved among all known retroviruses (J. Med. Chem. 1998, 41, 1371-1381). HIV-1 NC was assayed for its binding to the consensus sequence single-stranded 5'-TGTGTGTG. […] High salt was included to increase the stringency of binding and inhibitor screen. Reducing agents and zinc were present to stabilize the nucleocapsid zinc-finger protein.
NCGC Assay Protocol Summary: Buffer. Hepes pH 7.5, 250mM NaCl, 1uM ZnCl2. 0.004% polyethylene glycol 20000. TCEP (100 uM) and 2-Mercaptoethanol (5 mM), added fresh the day of the experiment. Reagents/Controls. 10 nM TG4xF only in columns 3 and 4 as negative control. 10 nM TG4xF/100 nM HIV-1 NC in columns 1, 2, 5-48. Titration of control compound NSC-13778 (from 20 mM, then 1:2) pin-transferred to column 2. Assay Steps. Two uL of reagents were dispensed to 1536-well Kalypsys black plates. The plates were centrifuged for 1 min at 1000 rpm. Compounds and controls (20 nL) were transferred via Kalypsys PinTool. The plates were incubated for 1 hr at room temperature, and then read on ViewLux (Perkin-Elmer). High-throughput CCD imager using fluorescein polarization filter set and 45 seconds exposure time.
In general terms: In fluorescence polarisation assays a small probe gives low polarisation when free and higher when bound to something large.
In the case of `FC(F)(F)c1ccccc1-c1nc(-n2ccnc2)c2ccccc2n1`, the Potency is greater than 20 µM.
With `CS(=O)(=O)Nc1cccc(-c2ccc3ncnc(NCc4cccs4)c3c2)c1`, the Potency was greater than 20 µM.
Regarding `CCNc1ncc2nc(-c3ccc(Cl)cc3)c(=O)n(-c3ccc(OC)cc3)c2n1`, the Potency is greater than 4 µM.
For `Cc1nc2cnc(N3CCN(C)CC3)nc2n(CCC#N)c1=O`, the Potency was greater than 20 µM.
For the molecule `Cc1cnc(CNc2ncncc2-c2cccnc2)cn1`, the Potency was greater than 20 µM.
Regarding `CCNc1ncc2nc(-c3ccc(OC)cc3)c(=O)n(Cc3cccs3)c2n1`, the Potency is greater than 20 µM.
Then `COC(=O)N1CCC2(CCN(C(=O)NC(C)C)CC2)CC1`, with greater than 20 µM; and `COc1ccc(NC(=O)N2CCCC3(CCN(C(=O)c4c(C)noc4C)CC3)C2)cc1`, with greater than 20 µM; and `COCCNc1ccnc(-c2c(C)noc2C)n1`, with greater than 20 µM.
Regarding `O=c1c(-c2cccs2)nc2cnc(N3CCOCC3)nc2n1-c1ccccc1`, the Potency was greater than 20 µM.
Take `CN(C)Cc1ccccc1-c1ccc2ncnc(N(C)C)c2c1`: the Potency is greater than 20 µM.
`Cc1cccc(CNc2ncnc3ccc(-c4ccccc4C#N)cc23)c1`: the Potency is greater than 20 µM.
With `Cn1cccc1C(=O)N1CCC2(CCCN(C(=O)Nc3cccc(F)c3)C2)CC1`, the Potency was greater than 20 µM.
For `Cc1nc2cnc(OCc3ccccc3)nc2n(C)c1=O`, the Potency was greater than 20 µM.
Then `c1ccc2c(NCCN3CCOCC3)nc(-c3ccc4c(c3)OCO4)nc2c1`, with greater than 20 µM.
Then `CN(C)c1ncc2nc(-c3cc(F)cc(F)c3)c(=O)n(CCC#N)c2n1`, with greater than 20 µM; and `CC(=O)NCCNc1nc(-c2cccc(C#N)c2)nc2ccccc12`, with greater than 20 µM.
Turning to `Cn1c(=O)c(-c2ccc(F)cc2)nc2cncnc21`, the Potency is greater than 20 µM.
Consider `O=C(c1cnccn1)N1CCC2(CCN(Cc3ccccc3)CC2)CC1`, for which the Potency is greater than 20 µM.
With `COCCn1c(=O)c(-c2cccc(F)c2)nc2cncnc21`, the Potency is greater than 20 µM.
For the molecule `COCC(=O)N1CCC2(CC1)CN(C(=O)Nc1ccc(OC)cc1)C2`, the Potency was greater than 20 µM.
Consider `Cc1ccccc1-c1nc(N2CCN(C)CC2)c2ccccc2n1`, for which the Potency is greater than 20 µM.
On to `CN(C)Cc1ccccc1-c1cc(NC2CC2)ncn1`, for which the Potency was greater than 20 µM.
With `COc1cccc(Cn2c(=O)c(C)nc3cnc(N4CCNCC4)nc32)c1` the figure was greater than 4 µM; with `CN1CCCC2(CCN(C(=O)c3cccc(F)c3)CC2)C1`, greater than 20 µM.
Turning to `COc1ccc(CNc2ccnc(-c3ccoc3)n2)c(OC)c1`, the Potency is greater than 20 µM.
Then `COc1ccc2[nH]cc(CCNc3ncnc4ccc(-c5ccccc5CN(C)C)cc34)c2c1`, with greater than 20 µM; and `Cc1cccc(CNc2ccnc(-c3ccc(N(C)C)cc3)n2)c1`, with greater than 20 µM; and `CS(=O)(=O)N1CCC2(CCCN(Cc3ccc(C#N)cc3)C2)CC1`, with greater than 20 µM.
`COc1ccc(-n2c(=O)c(-c3cn(C)c4ccccc34)nc3cnc(N4CCOCC4)nc32)cc1`: the Potency is greater than 20 µM.
In the case of `COC(=O)N1CCC2(CCN(C(=O)Nc3ccccc3)CC2)CC1`, the Potency was greater than 20 µM.
On to `O=C(Oc1ccccc1)N1CCC2(CCCN(c3ccncc3)C2)CC1`, for which the Potency was greater than 20 µM.
As for `COc1cccc(Cn2c(=O)c(-c3cc(F)cc(F)c3)nc3cnc(OC)nc32)c1`, the Potency was greater than 20 µM.
For the molecule `O=C(c1cc(C(F)(F)F)cc(C(F)(F)F)c1)N1CCC2(CCN(Cc3nccs3)CC2)CC1`, the Potency is greater than 20 µM.
For `COc1ccc2[nH]cc(CCNc3ncnc4ccc(-c5ccc6c(c5)OCO6)cc34)c2c1`, the Potency is greater than 20 µM.
For `COc1ccc2[nH]cc(CCNc3ncncc3-c3ccc(N(C)C)cc3)c2c1`, the Potency is greater than 20 µM.
Then `COc1cccc(-c2cc(N(C)Cc3ccco3)ncn2)c1`, with greater than 20 µM.
As for `CN(C)Cc1ccccc1-c1cncnc1Nc1ccncc1`, the Potency was greater than 20 µM.
With `CC(=O)N1CCC2(CC1)CCN(c1ccncc1)CC2`, the Potency is greater than 20 µM.
Take `COCCn1c(=O)c(-c2ccc(F)cc2)nc2cnc(Oc3ccc(OC)cc3)nc21`: the Potency was greater than 20 µM.
